Consider twelve compounds from the supplement of paper PMC8047044.

This assay relates to Neuro-2a. Briefly: neurite formation score, plate-normalized to DMSO control mean 5.04 (score (0-8 scale)); higher = more or longer neurites. The conditions noted are these: 0.1 µM. On the procedure:
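Neuro-2a mouse neuroblastoma cells in PLL-coated 96-well plates were pre-treated for 1 h in DMEM(+) with each kinase inhibitor at 0.1 µM, then switched to serum-free DMEM(-) with inhibitor to induce neurite outgrowth and fixed about 2-3 h later. Three blinded observers scored neurite formation from 0 (no neurites) to 8 (long neurites on almost all cells).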
Take `O=c1[nH]c2ccc(Cl)cc2c(N[C@@H]2CN3CCC2CC3)c1-c1nc2ccccc2[nH]1`: the neurite formation score stood at 4.92.
To `COC[C@H]1OC(=O)c2coc3c2[C@@]1(C)C1=C(C3=O)[C@@H]2CCC(=O)[C@@]2(C)C[C@H]1OC(C)=O` [Wortmannin] belongs 4.58; to `CCN1CCN(C(=O)Cc2ccc(Nc3ncc(F)c(Nc4ccc(C(=O)Nc5ccccc5Cl)cc4)n3)cc2)CC1` [Aurora A Inhibitor I], 4.92.
To `N#CC(C#N)=Cc1ccc(O)c(O)c1` belongs 5.38; to `Cc1ccccc1-n1c(Cn2cnc3c(N)ncnc32)nc2cccc(C)c2c1=O`, 4.75; to `COc1ccc(N(C(=O)Oc2c(C)cccc2C)c2ccnc(Nc3ccc(N4CCN(C)CC4)cc3)n2)c(OC)c1`, 5.08.
To `CC(C)(C)c1cc(C=C(C#N)C#N)cc(Br)c1O` belongs 5.04; to `COc1cc([C@@H]2c3cc4c(cc3[C@H](O)[C@H]3COC(=O)[C@@H]23)OCO4)cc(OC)c1OC`, 2.38; to `O=c1[nH]c2ccccc2n1C1CCN(Cc2ccc(-c3[nH]c4cc5ncnc5cc4nc3-c3ccccc3)cc2)CC1` [AKT inhibitor VIII], 3.38.
For `Cn1cc(C2=C(c3cn(C4CCN(Cc5ccccn5)CC4)c4ccccc34)C(=O)NC2=O)c2ccccc21`, the neurite formation score was determined as 2.38.
Compound `CC(C)(C)c1cc(C=C(C#N)C#N)cc(C(C)(C)C)c1O` [Tyrphostin 9] returned a neurite formation score of 4.92.
`COc1ccc2c(c[n+](C)c3c4cc5c(cc4ccc23)OCO5)c1OC` [Chelerythrine Chloride] had a neurite formation score of 4.04.
